# Experimental data taken from the supplement of paper PMC8728848.
# This excerpt belongs to a sample that is enriched for the strongest signals.
# B1: Langerin (Homo sapiens), Q9UJ71 (protein)
# chain: STLNAQIPELKSDLEKASALNTKIRALQGSLENMSKLLKRQNDILQVVSQGWKYFKGNFYYFSLIPKTWYSAEQFCVSRNSHLTSVTSESEQEFLYKTAGGLIYWIGLTKAGMEGDWSWVDDTPFNKVQSARFWIPGEPNDAGNNEHCGNIKAPSLQAWNDAPCDITFLFICKRPYVPSEP
# What was measured:
# Assay in all cases: glycan array binding signal (z-score within array); higher = stronger binding
# Settings in all cases: glycan notation: IUPAC condensed, linker removed; mutation: N288D, K313I
# [1] = target: Fuc(a1-2)Gal(b1-3)GlcNAc(b1-3)[Fuc(a1-2)Gal(b1-3)GlcNAc(b1-6)]GalNAc
# Procedure, shortened: (§1)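 From the Consortium for Functional Glycomics database, 3228 arrays were curated, keeping only those whose protein sequence was available. Binding is given as a within-array Z-score averaged across arrays sharing a protein sequence and across linkers. Negative Z-scores can be read as non-binding.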
# [2] = target: Fuc(a1-2)Gal(b1-3)GlcNAc(b1-3)[Gal(b1-4)GlcNAc(b1-6)]Gal(b1-4)Glc
# Procedure, shortened: as §1
# [3] = target: Fuc(a1-2)Gal(b1-4)Fuc(a1-3)]GlcNAc(b1-2)Man(a1-3)[Fuc(a1-2)Gal(b1-4)[Fuc(a1-3)]GlcNAc(b1-2)Man(a1-6)]Man(b1-4)GlcNAc(b1-4)GlcNAc
# Procedure, shortened: as §1
# [4] = target: Fuc(a1-2)Gal(b1-4)GlcNAc(b1-2)Man(a1-3)[Fuc(a1-2)Gal(b1-4)GlcNAc(b1-2)Man(a1-6)]Man(b1-4)GlcNAc(b1-4)GlcNAc
# Procedure, shortened: as §1
# [5] = target: Fuc(a1-2)Gal6S(b1-3)GlcNAc
# Procedure, shortened: as §1
# [6] = target: Fuc(a1-2)[GalNAc(a1-3)]Gal(b1-3)GlcNAc(b1-6)GalNAc
# Procedure, shortened: as §1
# [7] = target: Fuc(a1-2)[GalNAc(a1-3)]Gal(b1-4)GlcNAc
# Procedure, shortened: as §1
# [8] = target: Fuc(a1-2)[GalNAc(a1-3)]Gal(b1-4)GlcNAc(b1-3)GalNAc
# Procedure, shortened: as §1
# [9] = target: Fuc(a1-2)[GalNAc(a1-3)]Gal(b1-4)[Fuc(a1-3)]GlcNAc(b1-3)GalNAc
# Procedure, shortened: as §1
# [10] = target: Fuc(a1-2)[GalNAc(a1-4)]Gal(b1-4)GlcNAc
# Procedure, shortened: as §1
# [11] = target: Fuc(a1-3)[Gal3S(b1-4)]GlcNAc
# Procedure, shortened: as §1
# [12] = target: Gal(a1-3)Gal(b1-3)GlcNAc(b1-6)GalNAc
# Procedure, shortened: as §1
# [13] = target: Gal(a1-3)Gal(b1-3)[Fuc(a1-4)]GlcNAc(b1-2)Man(a1-3)[Gal(a1-3)Gal(b1-3)[Fuc(a1-4)]GlcNAc(b1-2)Man(a1-6)]Man(b1-4)GlcNAc(b1-4)GlcNAc
# Procedure, shortened: as §1
# [14] = target: Gal(b1-3)GalNAc(a1-3)[Fuc(a1-2)]Gal(b1-4)Glc
# Procedure, shortened: as §1
# [15] = target: Gal(b1-3)GlcNAc(b1-3)Gal(b1-4)GlcNAc(b1-2)[Gal(b1-3)GlcNAc(b1-3)Gal(b1-4)GlcNAc(b1-6)]Man(a1-6)[Gal(b1-3)GlcNAc(b1-3)Gal(b1-4)GlcNAc(b1-2)Man(a1-3)]Man(b1-4)GlcNAc(b1-4)[Fuc(a1-6)]GlcNAc
# Procedure, shortened: as §1
# [16] = target: Gal(b1-3)GlcNAc(b1-3)Gal(b1-4)GlcNAc(b1-3)Gal(b1-4)GlcNAc(b1-2)[Gal(b1-3)GlcNAc(b1-3)Gal(b1-4)GlcNAc(b1-3)Gal(b1-4)GlcNAc(b1-6)]Man(a1-6)[Gal(b1-3)GlcNAc(b1-3)Gal(b1-4)GlcNAc(b1-3)Gal(b1-4)GlcNAc(b1-2)Man(a1-3)]Man(b1-4)GlcNAc(b1-4)[Fuc(a1-6)]GlcNAc
# Procedure, shortened: as §1
# [17] = target: Gal(b1-3)[Neu5Ac(a2-6)]GalNAc
# Procedure, shortened: as §1
# [18] = target: Gal(b1-4)GlcNAc(b1-2)Man(a1-3)[GlcNAc(b1-4)][Gal(b1-4)GlcNAc(b1-2)Man(a1-6)]Man(b1-4)GlcNAc(b1-4)GlcNAc
# Procedure, shortened: as §1
# [19] = target: Gal(b1-4)GlcNAc(b1-2)[Gal(b1-4)GlcNAc(b1-4)]Man(a1-3)[Gal(b1-4)GlcNAc(b1-2)[Gal(b1-4)GlcNAc(b1-6)]Man(a1-6)]Man(b1-4)GlcNAc(b1-4)GlcNAc
# Procedure, shortened: as §1
# [20] = target: Gal3S(b1-4)[Fuc(a1-3)]GlcNAc6S
# Procedure, shortened: as §1
# [21] = target: Gal3S4S(b1-4)GlcNAc
# Procedure, shortened: as §1
# [22] = target: Gal3S6S(b1-4)GlcNAc
# Procedure, shortened: as §1
# [23] = target: GalNAc(b1-3)Gal
# Procedure, shortened: as §1
# [24] = target: GalNAc(b1-4)GlcNAc(b1-2)Man(a1-3)[GalNAc(b1-4)GlcNAc(b1-2)Man(a1-6)]Man(b1-4)GlcNAc(b1-4)GlcNAc
# Procedure, shortened: as §1
# [25] = target: GalNAc(b1-6)GalNAc
# Procedure, shortened: as §1
# [26] = target: GalNAc3S(b1-4)[Fuc(a1-3)]GlcNAc
# Procedure, shortened: as §1
# [27] = target: GlcNAc(a1-4)Gal(b1-4)GlcNAc(b1-3)Gal(b1-4)Glc
# Procedure, shortened: as §1
# [28] = target: GlcNAc(a1-6)Gal(b1-4)GlcNAc
# Procedure, shortened: as §1
# [29] = target: GlcNAc(b1-2)Man(a1-3)[GlcNAc(b1-4)][GlcNAc(b1-2)Man(a1-6)]Man(b1-4)GlcNAc(b1-4)[Fuc(a1-6)]GlcNAc
# Procedure, shortened: as §1
# [30] = target: GlcNAc(b1-2)[GlcNAc(b1-4)]Man(a1-3)[GlcNAc(b1-2)Man(a1-6)]Man(b1-4)GlcNAc(b1-4)GlcNAc
# Procedure, shortened: as §1
binder,measurement,setting,value
B1,glycan array binding signal (z-score),[1],0.215
same,glycan array binding signal (z-score),[2],-0.246
same,glycan array binding signal (z-score),[3],-0.237
same,glycan array binding signal (z-score),[4],-0.023
same,glycan array binding signal (z-score),[5],-0.321
same,glycan array binding signal (z-score),[6],0.089
same,glycan array binding signal (z-score),[7],-0.27
same,glycan array binding signal (z-score),[8],-0.041
same,glycan array binding signal (z-score),[9],1.92
same,glycan array binding signal (z-score),[10],-0.285
same,glycan array binding signal (z-score),[11],0.041
same,glycan array binding signal (z-score),[12],10.4
same,glycan array binding signal (z-score),[13],-0.042
same,glycan array binding signal (z-score),[14],-0.171
same,glycan array binding signal (z-score),[15],5.7
same,glycan array binding signal (z-score),[16],7.74
same,glycan array binding signal (z-score),[17],-0.085
same,glycan array binding signal (z-score),[18],-0.237
same,glycan array binding signal (z-score),[19],-0.351
same,glycan array binding signal (z-score),[20],-0.1
same,glycan array binding signal (z-score),[21],-0.333
same,glycan array binding signal (z-score),[22],-0.209
same,glycan array binding signal (z-score),[23],-0.289
same,glycan array binding signal (z-score),[24],-0.176
same,glycan array binding signal (z-score),[25],-0.255
same,glycan array binding signal (z-score),[26],0.095
same,glycan array binding signal (z-score),[27],-0.192
same,glycan array binding signal (z-score),[28],-0.229
same,glycan array binding signal (z-score),[29],1.18
same,glycan array binding signal (z-score),[30],0.028
